Reference: PubChem BioAssay (NCATS)
Values joined by “and” are separate entries in the source; they are usually repeats but may differ in a detail not shown here. Equal entries are not always repeated. Unmarked numbers belong to inactive results. Results filed as inconclusive are left out. A call without a number means that no potency is given here. Active and inactive are the calls of the source. Unless noted, calls come from the whole dose curve; as a rule, active = well fitted curve in either direction with a large enough effect (not every such curve was filed as active); inconclusive = small, poorly fitted or top-dose-only effect, or another doubt; inactive = flat fitted curve, though single readings scatter.

What was measured:
[1] = target: Lysosomal acid glucosylceramidase (Homo sapiens) (UniProt P04062); experiment: Glucocerebrosidase-p2 (AID 348; in the data active = potency below about 10 µM; note: potency is the fitted concentration of half-maximal effect); settings: purified GBA, blue fluorogenic substrate, 40 min
Lysosomal acid glucosylceramidase (Homo sapiens), sequence (P04062 whole entry, looked up): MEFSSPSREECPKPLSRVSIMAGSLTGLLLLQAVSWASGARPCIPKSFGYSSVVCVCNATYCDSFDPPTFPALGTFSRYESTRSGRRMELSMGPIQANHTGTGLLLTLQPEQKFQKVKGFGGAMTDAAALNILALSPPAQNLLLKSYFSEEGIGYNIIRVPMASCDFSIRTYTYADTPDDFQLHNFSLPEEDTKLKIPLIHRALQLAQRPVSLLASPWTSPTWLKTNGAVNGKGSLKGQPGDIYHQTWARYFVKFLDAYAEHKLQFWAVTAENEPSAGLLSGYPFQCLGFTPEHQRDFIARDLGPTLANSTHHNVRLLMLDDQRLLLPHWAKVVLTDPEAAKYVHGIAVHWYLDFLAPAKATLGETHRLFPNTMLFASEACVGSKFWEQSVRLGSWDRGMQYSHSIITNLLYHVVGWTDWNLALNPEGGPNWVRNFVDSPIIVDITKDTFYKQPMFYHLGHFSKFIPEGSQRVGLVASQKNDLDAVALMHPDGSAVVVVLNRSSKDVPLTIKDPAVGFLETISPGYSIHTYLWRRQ
Summary of the method: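 Normal human glucocerebrosidase (0.2 nM) with blue fluorogenic substrate (80 uM final) in citrate/phosphate pH 5.9 with 10mM sodium taurocholate, 0.01% tween-20; 40 min RT, NaOH/glycine stop; fluorescence Ex 365/Em 440; AC50 from a titration from 0.6 nM upwards.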

[2] = AP1 Signaling Pathway (AID 357); settings: ME-180 AP-1-bla reporter, EGF-induced, beta-lactamase ratio, 5 h; series mostly up to 17.2 µM
Summary of the method: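 AP-1-bla ME-180 cells with beta-lactamase reporter under AP-1 response element, stimulated with EC50 EGF; compounds titrated, 5 hours at 37 degrees Celsius. CCF4 read at 460/530 nm ratio; positive and negative modulators judged by AC50.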

[3] = NFAT Signaling Pathway (AID 444); settings: Jurkat NFAT-bla M1, carbachol, beta-lactamase ratio, 5 h;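 note: carbachol stimulus at about its EC50 of 1 µM final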
Summary of the method: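 Jurkat cells with NFAT-driven β-lactamase reporter and co-expressed M1 receptor, stimulated with carbachol (final 1 uM, ~EC50), compound titration, 5 h at 37 °C. CCF4 loaded 1 h at RT; 460/530 nm ratio gave %activity and AC50.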

[4] = Stat Signaling Pathway (AID 446); settings: ME-180 (cervical carcinoma) SIE beta-lactamase reporter, IL-6 stimulated, 5 h; series mostly up to 17.2 µM;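 note: ME-180 cervical cancer cells given 40 pM IL-6 alongside compound; SIE-controlled beta-lactamase reporter measured as 460/530 nm FRET emission ratio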
Summary of the method: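 Compound effects on IL-6-induced STAT reporter activity were measured in ME-180 cells. After overnight culture, cells were co-treated with 40 pM IL-6 for 5 hrs before beta-lactamase substrate loading at room temperature.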

[5] = target: Mitogen-activated protein kinase 10 (Mus musculus) (UniProt Q61831); experiment: JNK3 AlphaScreen Assay (AID 530); settings: JNK3 lysate, c-Jun phosphorylation; series mostly up to 25.6 µM;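 note: kinase came from lysate of stimulated human HepG2 cells; signal reports phosphorylation of biotinylated GST-cJun 1-79 at Ser73 with 10 µM ATP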
Summary of the method: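 HepG2 lysate (IL-1b/TNFa pre-activated) + biotin-GST-cJun 1-79 + anti-pSer73 cJun; cpd titration, 15 min RT; ATP 10 uM start; Tris pH 7.6, MgCl2, DTT, vanadate; beads in EDTA buffer; AlphaScreen.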

[6] = target: 3',5'-cyclic-AMP phosphodiesterase 4B (Homo sapiens) (UniProt Q07343); experiment: qHTS Assay for Inhibitors of PDE-IV (AID 607; active = well fitted activation curve with a large enough effect in the main read-out, with a control signal flat, not every such curve was filed as active); settings: HEK293 ACTOne CNG channel cells, membrane potential fluorescence; series mostly up to 22.9 µM
3',5'-cyclic-AMP phosphodiesterase 4B (Homo sapiens), sequence (Q07343 whole entry, looked up): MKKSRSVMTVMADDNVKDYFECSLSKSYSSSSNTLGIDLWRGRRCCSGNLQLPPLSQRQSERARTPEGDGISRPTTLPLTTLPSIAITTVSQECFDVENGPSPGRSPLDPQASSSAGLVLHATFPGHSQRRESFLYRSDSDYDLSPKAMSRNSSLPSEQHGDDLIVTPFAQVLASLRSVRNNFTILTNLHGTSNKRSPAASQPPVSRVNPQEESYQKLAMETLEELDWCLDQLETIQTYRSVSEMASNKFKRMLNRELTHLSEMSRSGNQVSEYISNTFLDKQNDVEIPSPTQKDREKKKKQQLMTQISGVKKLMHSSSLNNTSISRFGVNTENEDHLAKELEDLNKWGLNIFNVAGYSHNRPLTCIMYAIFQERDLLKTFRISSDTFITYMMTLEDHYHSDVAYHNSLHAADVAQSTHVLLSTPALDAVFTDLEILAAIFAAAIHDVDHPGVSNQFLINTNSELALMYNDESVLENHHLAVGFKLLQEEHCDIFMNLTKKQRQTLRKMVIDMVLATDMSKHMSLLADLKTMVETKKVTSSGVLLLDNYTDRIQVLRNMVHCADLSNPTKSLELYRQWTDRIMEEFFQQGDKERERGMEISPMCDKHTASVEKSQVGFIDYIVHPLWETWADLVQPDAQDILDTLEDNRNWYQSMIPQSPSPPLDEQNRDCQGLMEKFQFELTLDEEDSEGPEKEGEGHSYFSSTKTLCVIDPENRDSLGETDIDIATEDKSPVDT
Summary of the method: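 ACTOne HEK293 cells carry a modified cAMP-gated CNG channel and express endogenous PDE4; plated 1000 cells/well, compounds up to 22.9 uM final. Membrane-potential dye fluorescence (ex 535/em 590) was read; parental cells received 10 uM forskolin + 100 uM RO 20-1724.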

[7] = target: Glucocorticoid receptor (Homo sapiens) (UniProt P04150); experiment: GR-GFP Redistribution (AID 450;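 active = compounds whose dose series gives a full or clear partial fitted curve of increased nuclear translocation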; note: potency is the fitted concentration of half-maximal effect); settings: U2OS GR-GFP nuclear translocation, laser cytometry, 2 h
Glucocorticoid receptor (Homo sapiens), sequence (P04150 whole entry, looked up, the tested form may be a part): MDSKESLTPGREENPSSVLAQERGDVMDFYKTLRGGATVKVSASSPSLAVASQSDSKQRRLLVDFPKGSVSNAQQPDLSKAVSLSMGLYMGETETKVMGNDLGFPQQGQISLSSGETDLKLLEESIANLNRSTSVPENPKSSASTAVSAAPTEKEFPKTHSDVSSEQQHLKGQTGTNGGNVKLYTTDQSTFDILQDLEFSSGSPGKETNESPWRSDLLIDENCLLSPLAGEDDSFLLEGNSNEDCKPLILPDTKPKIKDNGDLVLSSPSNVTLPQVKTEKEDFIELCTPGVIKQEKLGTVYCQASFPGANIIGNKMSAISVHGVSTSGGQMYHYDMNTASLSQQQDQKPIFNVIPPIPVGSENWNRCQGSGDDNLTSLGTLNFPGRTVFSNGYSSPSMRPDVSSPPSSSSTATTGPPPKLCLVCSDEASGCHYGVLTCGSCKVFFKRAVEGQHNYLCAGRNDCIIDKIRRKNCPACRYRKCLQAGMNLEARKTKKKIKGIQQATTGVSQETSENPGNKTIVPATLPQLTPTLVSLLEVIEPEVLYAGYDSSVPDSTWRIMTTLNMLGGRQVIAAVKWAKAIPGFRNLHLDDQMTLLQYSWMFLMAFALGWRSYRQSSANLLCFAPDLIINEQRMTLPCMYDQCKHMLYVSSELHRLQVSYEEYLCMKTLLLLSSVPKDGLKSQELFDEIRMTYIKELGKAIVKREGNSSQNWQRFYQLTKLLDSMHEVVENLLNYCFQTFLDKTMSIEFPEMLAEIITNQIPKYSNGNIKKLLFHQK

[8] = target: Glucocorticoid receptor (Homo sapiens) (UniProt P04150); experiment: GR-EFC Redistribution (AID 451; calls by dose curve; note: potency is the fitted concentration of half-maximal effect); settings: CHO-K1 GR-EFC translocation, beta-gal luminescence, 2 h
Summary of the method: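 CHO-K1 cells expressing nuclear EA and GR-ED fragments of b-gal; compounds titrated up to 46 uM final, 2 h at 37 C. GR nuclear translocation read as complemented b-gal luminescence after 1 h RT detection.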

[9] = target: Cytochrome P450 1A2 (Homo sapiens) (UniProt P05177); experiment: p450-cyp1a2 (AID 410; calls by dose curve; note: potency is the fitted concentration of half-maximal effect); settings: recombinant CYP1A2, luciferin-ME demethylation, luminescence; series mostly up to 25.6 µM
Cytochrome P450 1A2 (Homo sapiens), sequence (P05177 whole entry, looked up): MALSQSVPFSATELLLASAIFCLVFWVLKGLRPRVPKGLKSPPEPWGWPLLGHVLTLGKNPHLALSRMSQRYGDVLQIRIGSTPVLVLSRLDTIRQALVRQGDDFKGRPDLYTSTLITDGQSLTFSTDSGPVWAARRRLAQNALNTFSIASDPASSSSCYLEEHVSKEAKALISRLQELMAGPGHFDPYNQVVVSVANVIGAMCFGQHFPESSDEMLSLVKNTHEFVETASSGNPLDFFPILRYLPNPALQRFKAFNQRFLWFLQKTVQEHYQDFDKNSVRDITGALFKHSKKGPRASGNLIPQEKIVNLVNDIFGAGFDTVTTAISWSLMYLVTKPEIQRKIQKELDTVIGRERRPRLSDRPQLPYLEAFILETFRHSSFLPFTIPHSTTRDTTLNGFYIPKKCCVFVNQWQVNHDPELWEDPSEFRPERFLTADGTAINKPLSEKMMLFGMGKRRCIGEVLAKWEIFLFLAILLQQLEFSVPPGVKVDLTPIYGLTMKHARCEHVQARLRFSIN
Summary of the method: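 20nM CYP1A2, 100uM Luciferin-ME (=Km), 100mM KPO4; cpd 10 min RT; +NADPH regen, 60 min RT; stop/detect 20 min; luminescence. Normalized to furafylline 57 uM = full inhibition.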

[10] = Cell Viability - BJ (AID 421; calls by dose curve;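 note: potency is the fitted concentration of half-maximal effect; cells exposed to compound for 40 hours at 37 °C before readout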); settings: BJ fibroblast viability, qHTS
Summary of the method: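 Luminescent ATP signal (CellTiter-Glo, 20 min at room temperature) served as the read-out of viable BJ cells after 40 hours of compound treatment. Responses were scaled between DMSO and 100 uM tamoxifen, and AC50 values were obtained by Hill modeling.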

[11] = Cell Viability - Jurkat (AID 426;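 active = dose-dependent loss of cell ATP signal giving a full or clear fitted curve, ranked by lower potency value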;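 note: potency is the fitted concentration of half-maximal effect; cells exposed to compound for 40 hours at 37 °C before ATP read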); settings: qHTS
Summary of the method: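 Luminescent ATP read-out (CellTiter-Glo, 20 min at room temperature) after 40 hr compound exposure at 37 °C of Jurkat E6-1 cells, 5000/well. Decreased ATP taken as cytotoxicity; AC50 from standard Hill equation.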

[12] = Cell Viability - Hek293 (AID 427;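 active = compounds whose dose-response curve shows a full or clear partial loss of cell viability, called from curve shape rather than a numeric limit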;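 note: potency is the fitted concentration of half-maximal effect; cells exposed to compound for 40 hours at 37 °C before reading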); settings: qHTS
Summary of the method: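 Luminescent ATP read-out (CellTiter-Glo, 20 min RT) after 40 hr compound exposure at 37 °C in complete medium. Signal normalized to DMSO (basal) and 100 uM tamoxifen (100% inhibition); concentration-response fitted with the standard Hill equation to give AC50.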

[13] = Cell Viability - HepG2 (AID 433; calls by dose curve;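 note: potency is the fitted concentration of half-maximal effect; potency for ATP loss meaning cytotoxicity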); settings: qHTS
Summary of the method: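 Read-out is luciferase-based quantitation of cellular ATP as a measure of viable HepG2 cells after 40 h treatment at 37 °C. Signal decrease is scaled between DMSO-only and 100 uM tamoxifen controls, with AC50 fitted by the Hill equation.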

[14] = Cell Viability - SK-N-SH (AID 435; calls by dose curve; note: potency is the fitted concentration of half-maximal effect); settings: SK-N-SH neuroblastoma cell viability qHTS
Summary of the method: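 Luminescent ATP signal served as the viability read-out after 40 hours of compound treatment of human neuroblastoma SK-N-SH cells. Concentration-response data, scaled between DMSO and 100 uM tamoxifen, gave AC50 values by standard Hill modeling.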

[15] = Cell Viability - N2a (AID 540; active = well fitted curve in the direction sought with a large enough effect; an effect the other way counts as inactive or inconclusive; note: nearly all actives have a fitted effect of over 45% in size); settings: N2a mouse neuroblastoma cell viability; series mostly up to 92.2 µM
Summary of the method: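 N2a mouse neuroblastoma, 1500 cells/well, 5 hr settle; compound 40 hr, 37 °C; CellTiter-Glo 20 min RT; luminescence; Hill-fit AC50.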

[16] = Cell Viability - NIH 3T3 (AID 541; active = well fitted curve in the direction sought with a large enough effect; an effect the other way counts as inactive or inconclusive; note: nearly all actives have a fitted effect of over 25% in size); settings: NIH 3T3 cell viability, qHTS; series mostly up to 92.2 µM
Summary of the method: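 qHTS format; 40 hr compound exposure, 37 °C; CellTiter-Glo luminescence (cellular ATP) read-out after 20 min at RT. Decrease in ATP = cytotoxicity; AC50 from standard Hill fit.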

[17] = Cell Viability - HUV-EC-C (AID 542; active = well fitted curve in the direction sought with a large enough effect; an effect the other way counts as inactive or inconclusive; note: nearly all actives have a fitted effect of over 35% in size); settings: HUV-EC-C endothelial cell viability, qHTS; series mostly up to 92.2 µM
Summary of the method: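 Luminescent ATP read-out (CellTiter-Glo, 20 min room temperature) after 40 hr compound treatment of HUV-EC-C cells at 37 °C. Concentration-response data fitted with the standard Hill equation to give AC50; tamoxifen and doxorubicin served as positive controls.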

[18] = Cell Viability - H-4-II-E (AID 543; active = well fitted curve in the direction sought with a large enough effect; an effect the other way counts as inactive or inconclusive; note: nearly all actives have a fitted effect of over 35% in size); settings: H-4-II-E rat hepatoma viability; series mostly up to 92.2 µM
Summary of the method: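 qHTS, rat hepatoma H-4-II-E, 1500 cells/well; 40 hr compound exposure, 37 °C; CellTiter-Glo ATP luminescence after 20 min RT; AC50 by standard Hill fit.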

[19] = Cell Viability - Renal Proximal Tubule (AID 545; active = well fitted curve in the direction sought with a large enough effect; an effect the other way counts as inactive or inconclusive; note: nearly all actives have a fitted effect of over 40% in size); settings: renal proximal tubule cells viability, primary cells of rat origin; series mostly up to 91.7 µM
Summary of the method: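 Luminescent ATP signal (CellTiter-Glo) served as the viability read-out after 40 hr compound exposure of freshly isolated rat proximal tubule cells at 37 °C. Concentration-dependent ATP loss was fitted with the Hill equation to give AC50.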

[20] = Cell Viability - Mesenchymal (AID 546; active = well fitted curve in the direction sought with a large enough effect; an effect the other way counts as inactive or inconclusive;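 note: cells exposed to compound for 40 hours before reading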); settings: mesenchymal cells viability, qHTS; series mostly up to 91.7 µM
Summary of the method: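 Human renal mesenchymal cells (glomerulus-derived), 1000 cells/well, 5 hr 37 °C pre-incubation; compound 40 hr, 37 °C; CellTiter-Glo, 20 min RT; luminescence; AC50 via Hill equation.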

[21] = at 17.2 µM (top of the series) unless noted

Structure (SMILES): O=S1(=O)OC(c2ccc(O)cc2)(c2ccc(O)cc2)c2ccccc21
- Potency [1]: > 11.4 µM
- outcome [2]: inactive
- activity change, negative = inhibition [3, 21]: 14.9% [at 7.69 µM]
- outcome [4]: inactive
- outcome [5]: inactive
- outcome [6]: inactive

Structure (SMILES): CC(C)=CCC/C(C)=C/CO
- Potency [1]: > 11.4 µM
- outcome [2]: inactive
- activity change, negative = inhibition [3, 21]: 4.14% [at 7.69 µM]
- Potency [7]: > 46 µM
- Potency [8]: > 9.22 µM
- outcome [5]: inactive
- outcome [6]: inactive

Structure (SMILES): COc1ccc2cc(CCC(C)=O)ccc2c1
- outcome [2]: inactive
- Potency [9]: 0.398 µM (active)
- activity change, negative = inhibition [3, 21]: -1.6%
- outcome [4]: inactive
- Potency [7]: > 20.6 µM
- Potency [8]: > 20.6 µM
- outcome [5]: inactive
- outcome [6]: inactive

Structure (SMILES): CC1CCc2cc(F)cc3c(=O)c(C(=O)O)cn1c23 (configuration not stated)
- outcome [2]: inactive
- activity change, negative = inhibition [3, 21]: 13.1%
- outcome [4]: inactive
- Potency [7]: > 20.6 µM

Structure (SMILES): O=C(O)c1ccccc1OP(=O)(O)O
- outcome [2]: inactive
- Potency [9]: inactive
- activity change, negative = inhibition [3, 21]: -20.2%
- outcome [4]: inactive
- Potency [7]: > 20.6 µM
- Potency [8]: > 20.6 µM
- outcome [5]: inactive
- outcome [6]: inactive

Structure (SMILES): CCN(CC)CCOC(=O)C(c1ccccc1)c1ccccc1
- outcome [2]: inactive
- Potency [9]: 5.01 µM (active)
- activity change, negative = inhibition [3, 21]: -79.3% (active)
- outcome [4]: inactive
- Potency [7]: > 20.6 µM
- Potency [8]: > 20.6 µM
- outcome [5]: inactive

Structure (SMILES): CC(=O)[C@@]1(O)CC[C@H]2[C@@H]3C[C@H](C)C4=CC(=O)C=C[C@]4(C)[C@@]3(F)[C@@H](O)C[C@@]21C
- outcome [2]: inactive
- activity change, negative = inhibition [3, 21]: 9.08%
- outcome [4]: inactive
- Potency [7]: > 20.6 µM

Structure (SMILES): O=C(O)COC(=O)Cc1ccccc1Nc1c(Cl)cccc1Cl
- outcome [2]: inactive
- Potency [9]: inactive
- activity change, negative = inhibition [3, 21]: -7.48%
- outcome [4]: inactive
- outcome [5]: inactive

Structure (SMILES): CC(=O)NS(=O)(=O)c1ccc(N)cc1
- outcome [2]: inactive
- Potency [9]: inactive
- Potency [10]: > 92 µM
- Potency [11]: > 92 µM
- Potency [12]: > 92 µM
- Potency [13]: > 92 µM
- Potency [14]: > 92 µM
- activity change, negative = inhibition [3, 21]: -1.44% and -25.8%
- outcome [4]: inactive
- Potency [7]: > 20.6 µM
- Potency [8]: > 20.6 µM
- outcome [5]: inactive
- outcome [15]: inactive
- outcome [16]: inactive
- outcome [17]: inactive
- outcome [18]: inactive
- outcome [19]: inactive
- outcome [20]: inactive
- outcome [6]: inactive

Structure (SMILES): OC(CCN1CCCC1)(c1ccccc1)C1CCCCC1 (configuration not stated)
- outcome [2]: inactive
- activity change, negative = inhibition [3, 21]: -89.4% (active)
- outcome [4]: inactive
- Potency [7]: > 20.6 µM

Structure (SMILES): CCCCOC(=O)c1ccc(N)cc1
- outcome [2]: inactive
- Potency [10]: > 92 µM
- Potency [11]: > 92 µM
- Potency [12]: > 92 µM
- Potency [13]: > 92 µM
- Potency [14]: > 92 µM
- activity change, negative = inhibition [3, 21]: -8.04%
- outcome [4]: inactive
- Potency [7]: > 20.6 µM
- Potency [8]: > 20.6 µM
- outcome [5]: inactive
- outcome [15]: inactive
- outcome [16]: inactive
- outcome [17]: inactive
- outcome [18]: inactive
- outcome [19]: inactive
- outcome [20]: inactive
- outcome [6]: inactive

Structure (SMILES): O=C(O)CCCc1ccccc1
- outcome [2]: inactive
- activity change, negative = inhibition [3, 21]: 20.3%
- outcome [4]: inactive
- Potency [7]: > 20.6 µM

Structure (SMILES): CN1C(C)(C)CCCC1(C)C
- outcome [2]: inactive
- activity change, negative = inhibition ([3]; at 17.2 µM (top of the series)): -4.12%
- activity change, negative = inhibition ([3]; at 38 µM (top of the series)): 7.41%
- outcome [4]: inactive
- Potency [7]: > 46 µM and > 20.6 µM
- Potency [8]: > 46 µM and > 20.6 µM
- outcome [5]: inactive
- outcome [6]: inactive

Structure (SMILES): CC[N+](CC)(CC(=O)Nc1c(C)cccc1C)Cc1ccccc1
- outcome [2]: inactive
- Potency [9]: inactive
- outcome [4]: inactive
- outcome [5]: inactive
- outcome [6]: inactive

Structure (SMILES): Cn1c([N+](=O)[O-])cnc1COC(N)=O
- outcome [2]: inactive
- Potency [9]: inactive
- activity change, negative = inhibition [3, 21]: -6.16% and -23.1%
- outcome [4]: inactive
- Potency [7]: > 20.6 µM
- Potency [8]: > 20.6 µM
- outcome [5]: inactive
- outcome [6]: inactive

Structure (SMILES): Cc1cccc(Nc2ccccc2C(=O)O)c1C
- outcome [2]: inactive
- Potency [9]: 5.01 µM (active)
- activity change, negative = inhibition [3, 21]: -4.97%
- outcome [4]: inactive
- Potency [7]: > 20.6 µM
- Potency [8]: > 20.6 µM
- outcome [5]: inactive

Structure (SMILES): NCc1ccc(S(N)(=O)=O)cc1
- outcome [2]: inactive
- Potency [9]: inactive
- activity change, negative = inhibition [3, 21]: -1.12% and 9.4%
- outcome [4]: inactive
- outcome [5]: inactive
- outcome [6]: inactive

Structure (SMILES): Cn1c(=O)c2c(ncn2CCO)n(C)c1=O
- outcome [2]: inactive
- Potency [9]: inactive
- activity change, negative = inhibition [3, 21]: -0.574%
- outcome [4]: inactive
- outcome [5]: inactive
- outcome [6]: inactive

Structure (SMILES): CN/C(=C\[N+](=O)[O-])NCCSCc1csc(CN(C)C)n1
- outcome [2]: inactive
- Potency [9]: inactive
- activity change, negative = inhibition [3, 21]: -2.1%
- outcome [4]: inactive
- Potency [7]: > 20.6 µM
- Potency [8]: > 20.6 µM
- outcome [5]: inactive
- outcome [6]: inactive
